# High-throughput results as filed in PubChem.
# ELG1 genotox: genotoxicity induction in ELG1-luciferase HEK293T cells | Potency, µM (top dose mostly 46 µM), usual class: activators | 330,000 compounds, 1.3% hits | AID 504466 | HEK293T ELG1-luciferase reporter, luminescence, 16 h; note: nearly all actives have a fitted effect of over 60% in size
#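 Screening used a luciferase reporter fused to human ELG1 in HEK293T cells. Luminescence was read on a CCD plate imager after 16 hr exposure and 30 min ONE-Glo incubation.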
# NPC1 prom act: activators of NPC1 promoter; Potency, µM (doses to about 9.22 µM), actives largely listed as activators; Huh7 NPC1 promoter luciferase reporter, 24 h; 320,000 compounds, 2.4% hits; AID 485313; note: nearly all actives have a fitted effect of over 60% in size
#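 Luminescence read-out of NPC1 promoter-driven luciferase in stably transfected Huh7 cells; compounds delivered in DMSO and left 24 h at 37C, 5% CO2, qHTS titration format.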
# p53 reactivation: mutant p53 re-activation in reporter cells | H1299 p53-A138V BP100-luciferase reporter, luminescence, 24 h | Potency, µM (titrated, usually from 92.2 µM), actives largely listed as activators | 320,000 compounds, 0.063% hits | AID 504706; note: nearly all actives have a fitted effect of over 45% in size
#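 p53-null H1299 cells stably carrying temperature-sensitive p53-A138V and a BP100-luciferase reporter were pinned with compounds (4-point, 1:5 series) and held 24 hrs at 37 deg C. Luminescence was read 10 min after detection reagent.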
# SMN2 splice enh: SMN2 splice variant enhancement; HEK293 SMN2-luciferase splicing reporter, luminescence, 30-36 h; Potency, µM (titrated, usually from 46.1 µM), most hits filed as activators; 210,000 compounds, 2.8% hits; note: nearly all actives have a fitted effect of over 55% in size
#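 HEK293 cells carry an SMN2 […]–luciferase reporter in which exon 7 inclusion puts luciferase in frame. Cells were plated 10-12 h before compound addition, then incubated 30-36 h at 37C. ONE-Glo luminescence was read; sodium butyrate at 4.5 mM final served as control.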
# FLuc modulator: counter-screen for miR-21 project: firefly luciferase inhibitors or activators. Potency, µM (top dose mostly 57.5 µM), hits mostly inhibitors. 360,000 compounds, 6.9% hits. purified FLuc, Km substrates, luminescence inhibition. P08659; note: nearly all actives have a fitted effect of over 55% in size
# Target sequence (P08659 whole entry, looked up): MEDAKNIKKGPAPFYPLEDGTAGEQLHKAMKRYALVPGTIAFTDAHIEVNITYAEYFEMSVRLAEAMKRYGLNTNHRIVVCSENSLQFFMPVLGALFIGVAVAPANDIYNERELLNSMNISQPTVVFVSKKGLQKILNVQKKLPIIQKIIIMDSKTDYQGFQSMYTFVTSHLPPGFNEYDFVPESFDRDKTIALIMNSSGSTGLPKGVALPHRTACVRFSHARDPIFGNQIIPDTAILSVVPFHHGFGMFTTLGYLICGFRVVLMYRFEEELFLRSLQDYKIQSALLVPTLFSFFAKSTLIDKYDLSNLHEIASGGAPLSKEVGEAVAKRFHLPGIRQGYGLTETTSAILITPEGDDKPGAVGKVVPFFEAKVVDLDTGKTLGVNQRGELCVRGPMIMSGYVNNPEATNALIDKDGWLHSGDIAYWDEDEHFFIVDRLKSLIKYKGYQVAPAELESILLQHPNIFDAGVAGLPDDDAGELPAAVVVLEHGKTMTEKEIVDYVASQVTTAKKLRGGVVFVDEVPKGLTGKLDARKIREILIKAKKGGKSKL
#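 Purified P. pyralis luciferase (10nM final) with 10uM D-luciferin and 10uM ATP (Km levels) in 50mM Tris acetate pH 7.5, 10mM Mg acetate, 0.01% Tween-20, 0.05% BSA; qHTS 6-point titration, ~60 µM downward; luminescence read.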
# Rab9 prom act: Rab9 promoter activation | Huh7 Rab9 promoter-luciferase reporter, luminescence, 24 h | Potency, µM (top dose mostly 9.22 µM), usual class: activators | 320,000 compounds, 2.8% hits | AID 485297; note: nearly all actives have a fitted effect of over 60% in size
#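 Luminescence read-out: Huh7 cells stably expressing Rab9-luciferase, treated 24 h with compound at 37 °C, then lysed with luciferase reagent for 10 min at ambient before reading.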
# Hits are given with their value; 0 = inactive; ? = inconclusive; - = not tested or not shown; [ ] = dose if it differs, or a comment. In the library only some 7.4% were active in any assay of this set; here they are far more common. Calls come from the whole dose curve; as a rule, active = well fitted curve in the direction sought with a large enough effect; inconclusive = small, poorly fitted or top-dose-only effect, or another doubt; inactive = no such curve, though single readings can be large; an effect the other way counts as inactive or inconclusive.
SMILES,ELG1 genotox,NPC1 prom act,p53 reactivation,SMN2 splice enh,FLuc modulator,Rab9 prom act
O=C(Nc1cccc(Cl)c1)c1cccc(N2C(=O)C3CC=CCC3C2=O)c1 (stereo not given),0,0,0,-,0,0
CC(C)Oc1cccc(-c2cc(C(=O)N3CCN(c4ncccn4)CC3)c3ccccc3n2)c1,0,0,0,0,1.3µM,0
COc1ccccc1N1CCN(C(=O)CCc2nnc3n(C)c(=O)c4sccc4n23)CC1,-,-,-,0,0,-
Cc1ccc(N2CCN(C(=O)c3noc4c3COc3ccc(C)cc3-4)CC2)c(C)c1,-,-,-,-,0,-
Cc1oc(C(C)(C)C)cc1C(=O)Nc1cccc(/C=C\C(=O)O)c1,0,0,0,0,8.49µM,0
CC(C)C(NC(=O)c1ccccc1NC(=O)c1ccccc1)C(=O)NNC(=O)c1ccncc1 (stereo not given),0,0,0,-,?,0
O=C(NC1CC1)c1cccc(NC(=O)c2cn3ccccc3n2)c1,0,?,?,-,-,3.16µM
N#Cc1ccc(CN2CCCC3(CCN(C(=O)c4ccncc4)CC3)C2)cc1,-,-,-,0,-,-
Cc1c2ccccc2c(C)c2c1ccc1ccccc12,18µM,0,?,0,13µM,?
O=C(O)COc1ccc(/C=C/C(=O)c2ccc3ccccc3c2)cc1,0,0,0,-,0.95µM,0
O=C(O)COc1ccc2c(c1)O/C(=C\c1ccco1)C2=O,0,0,0,-,?,0
O=C(NCCc1ccc(Cl)cc1)c1cc2ccccn2n1,0,0,0,-,0,0
CCOc1ccc(NC(=O)c2sc3ccccc3c2Cl)cc1,-,-,-,0,0,-
CC1(C)CC(=O)C(N=Nc2ccc(-c3ccccc3)cc2)=C(O)C1,?,0,0,0,2.1µM,0
CCOC(=O)C1=C(C)N=C2c3ccccc3C(=O)C2C1c1ccc(Cl)cc1 (stereo not given),0,0,0,0,0,0
Cc1ccc(-c2nnc(SCC#CCOC(=O)c3cccs3)o2)cc1,0,0,0,0,19µM,0
CSc1ccccc1C(=O)NCCOc1ccccc1C,0,0,0,0,0,0
Cc1ccc(-c2nn3c(C)nnc3c3ccccc23)cc1S(=O)(=O)NCC(C)O (stereo not given),-,-,-,-,0,-
CCCOc1ccc(C(=O)Nc2cc(-c3nc4ccccc4[nH]3)ccc2C)cc1,-,-,-,0,?,-
Cc1ccc(NC(=O)Nc2ccc3c(c2)nc(C)n3C)cc1C,?,1.3µM,?,-,2.7µM,0.63µM
Cc1nnc(SCC(=O)Nc2ccc(N3CCOCC3)cc2)n1Cc1ccccc1,0,0,0,-,-,0
COc1cccc(NC(=O)COc2ccccc2)c1,?,?,-,-,?,0
CCc1ccc2nc(N(Cc3cccnc3)C(C)=O)sc2c1,-,-,-,-,0,-
O=C(O)c1ccc(Nc2nc3ccccc3n3cnnc23)cc1,-,-,-,0,7.57µM,-
C/C(=N/NC(=O)c1ccc2nc[nH]c2c1)c1cccs1,?,2µM,?,11µM,11µM,1.4µM
SMILES,ELG1 genotox,NPC1 prom act,p53 reactivation,SMN2 splice enh,FLuc modulator,Rab9 prom act
O=C(NC12CC3CC(CC(C3)C1)C2)c1ccc(Br)o1,0,0,0,-,17µM,0
Cc1ccc(-n2c(C)cc(/C=C3/SC(=O)N(CC(=O)N4CCOCC4)C3=O)c2C)nc1,?,?,0,-,1.51µM,?
O=C(Nc1nc(-c2cccs2)cs1)c1ccc([N+](=O)[O-])o1,0,0,0,-,?,0
COc1ccc(-c2nc(S(=O)(=O)c3ccc(C)cc3)c(NCc3ccccc3)o2)cc1,-,-,-,0,0,-
CCc1ccc2nc(N3CCN(C(=O)C4CC4)CC3)sc2c1,-,-,-,-,15µM,-
O=C(O)COc1ccc(/C=C/C(=O)c2ccc(C3CCCCC3)cc2)cc1,0,?,?,-,0.38µM,?
CC1(C)CC(=O)C(N=Nc2ccc(F)cc2)=C(O)C1,?,0,?,-,15µM,0
COc1ccc(-c2cc(C(=O)N3CCN(c4ncccn4)CC3)c3ccccc3n2)cc1OC,0,0,0,-,13µM,0
CCN(C(=O)C1CCC(CNS(=O)(=O)c2cccc3nsnc23)CC1)c1cccc(C)c1 (stereo not given),-,-,-,0,0,-
O=C(Nc1ccccc1F)c1ccc(-c2ccccc2)s1,-,-,-,?,1.5µM,-
CCOc1ccccc1N(CC)C(=O)c1noc2c1COc1ccc(C)cc1-2,-,-,-,-,0,-
Cc1cc(=O)oc(C)c1C(=O)OC(C(=O)c1ccccc1)c1ccccc1 (stereo not given),0,0,0,0,0,0
Cc1ccc(NC(=O)Cn2c(=O)ccc3cc(S(=O)(=O)N4CCC(C)CC4)ccc32)cc1C,-,-,-,-,0,-
Cc1ccc(C(=O)O/N=C(\c2ccccc2)c2cccnc2)cc1,0,0,0,0,17µM,0
CCOC(=O)CSc1nc2cc3c(cc2c(=O)n1CCCCCC(=O)NCc1ccc(OC)cc1)OCO3,-,-,-,-,0,-
